# PubChem BioAssay AID1063 (University of Pittsburgh Molecular Library Screening Center, 2008)
# Out of some 200,000 compounds screened, about 18,000 (9%) were called active. Rule as the data show it: active = inhibition above about 50%; inactive = the rest. The full list was thinned out, with actives kept by preference.
# Assay: Leishmania major promastigote growth inhibition, primary screen (AID 1063);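 also: promastigotes grown with compound for 44 hours at 28 °C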
# Details: Leishmania major promastigotes, resazurin fluorescence viability; at 10 µM; hits give high values
row,Structure (SMILES),inhibition
1,O=C(c1cccc(S(=O)(=O)Nc2ccccc2Cl)c1)N1CCN(C(=O)c2ccco2)CC1,-0.85% (inactive)
2,COc1ccc(S(=O)(=O)N2CCC(C(=O)OCC(=O)c3ccccc3)CC2)cc1[N+](=O)[O-],-6.1% (inactive)
3,CC(=O)NCCC(=O)Nc1cc(S(=O)(=O)N2CCOCC2)ccc1N1CCOCC1,0.47% (inactive)
4,CCN(CC)C(=O)N(CC)Cc1ccccc1,0.88% (inactive)
5,CC(NC(=O)COC(=O)c1ccc2c(c1)OCO2)c1ccccc1 (stereo not drawn),-3.45% (inactive)
6,Cc1ccc(NC(=S)N(CCCN2CCCC2)Cc2cccn2Cc2ccc(Cl)cc2)cc1,99.7% (active)
7,COc1ccc(OCC(=O)N2CCOCC2)cc1,0.46% (inactive)
8,CCC(O)CNc1nc(-n2nc(C)cc2C)nc2sc3c(c12)CC(C)(C)OC3 (stereo not drawn),9.97% (inactive)
9,O=C(CCS(=O)(=O)Cc1ccccc1)Nc1ccc2c(c1)OCCO2,-2.36% (inactive)
10,COc1ccc(OC)c(NC(=S)N2CCc3ccccc3C2)c1,5.86% (inactive)
11,CN(C)c1ccc(CNC2C3CC4CC(C3)CC2C4)cc1 (stereo not drawn),75.6% (active)
12,O=C(Nc1cccc(O)c1)c1ccc(C(=O)c2ccccc2)o1,26.7% (inactive)
13,NC(=O)C1CCN(Cc2nc3c(Br)cc(Br)cc3c(=O)[nH]2)CC1,-13% (inactive)
14,Cc1nnc(N/N=C/C2CC=CCC2)[nH]c1=O (stereo not drawn),-5.21% (inactive)
15,Cc1ccccc1NC(=O)c1nn(-c2ccc(F)c(F)c2)ccc1=O,-0.26% (inactive)
16,Cc1ccc(Cl)c(NC(=O)CN2CCN(C=O)CC2)c1,-1.88% (inactive)
17,COCCCNC(=S)NNC(=O)C(O)(c1ccccc1)c1ccccc1,-3.7% (inactive)
18,CCOC(=O)Cc1ncccc1C(=O)Nc1ccc(OC(F)(F)F)cc1,-5.35% (inactive)
19,Cc1cccc2cc(CN(Cc3ccc4c(c3)OCO4)Cc3nnnn3C3CCCC3)c(=O)[nH]c12,71.8% (active)
20,CN(CC#CCC(c1ccccc1)c1ccccc1)C(C)(C)C,100% (active)
21,O=C(Nc1nnc(C2CC2)s1)c1ccccn1,84.9% (active)
22,N#Cc1cccc(NC(=O)CCC2CCCC2)c1,5.79% (inactive)
23,Cc1ccc(-n2c(=O)c(C#N)cc3c(=O)n4ccccc4nc32)cc1C,2.63% (inactive)
24,CCc1ccccc1NC(=O)/C(=C/c1ccccc1)c1ccccc1,66% (active)
25,CCOc1ccccc1C(=O)NCCCn1ccnc1,0.51% (inactive)
26,CC1(C)C2CCC1(C)C(OC(=O)c1ccc(O)cc1)C2 (stereo not drawn),14.5% (inactive)
27,Cc1cc2cc(CN(Cc3cccs3)Cc3nnnn3CC3CCCO3)c(=O)[nH]c2cc1C (stereo not drawn),21.2% (inactive)
28,COc1ccc(NC(=O)c2cc3nc(-c4ccccc4)cc(C)n3n2)cc1OC,19.4% (inactive)
